Data as given in paper PMC9911399, “Two distinct binding modes provide the RNA-binding protein RbFox with extraordinary sequence specificity”.
Numbering of substitutions follows the chain as printed; changes in the protein carry UniProt numbers. In all, about 16,000 sequences were measured (“ka relative to ugcaugu”: median about 0.096, highest 2% from about 0.35 on). The entries come from a sample that favours the highest values as a whole.

T1: RBFOX1 RRM RbFoxmut (Fox-RRM*) (Homo sapiens, UniProt Q9NWB1 109-208, R118D;E147R;N151S;E152T)
T1 sequence: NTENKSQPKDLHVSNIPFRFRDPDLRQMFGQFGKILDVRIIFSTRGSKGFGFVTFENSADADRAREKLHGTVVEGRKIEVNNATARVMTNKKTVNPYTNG

B1: UAGUCAA (DNA:RNA)
RNA: GGGAGACCGGAAUUCAGAUUGUCCUAGUCAAUUAAAUCCCGUCGUAGCCACCA
DNA 1: CAATCTGAATTCCGGTCTCCC
DNA 2: TGGTGGCTACGACGGGATT
B2: GUUGUUC (DNA:RNA)
RNA: GGGAGACCGGAAUUCAGAUUGUCCGUUGUUCUUAAAUCCCGUCGUAGCCACCA
DNA 1: CAATCTGAATTCCGGTCTCCC
DNA 2: TGGTGGCTACGACGGGATT
B3: CGAUCGC (DNA:RNA)
RNA: B1 RNA with U25C, A26G, G27A, A30G, A31C
DNA 1: CAATCTGAATTCCGGTCTCCC
DNA 2: TGGTGGCTACGACGGGATT
B4: UGAAUCG (DNA:RNA)
RNA: B2 RNA with G25U, U26G, U27A, G28A, U30C, C31G
DNA 1: CAATCTGAATTCCGGTCTCCC
DNA 2: TGGTGGCTACGACGGGATT
B5: GAAUCGC (DNA:RNA)
RNA: B1 RNA with U25G, G27A, A30G, A31C
DNA 1: CAATCTGAATTCCGGTCTCCC
DNA 2: TGGTGGCTACGACGGGATT
B6: GAAUCCG (DNA:RNA)
RNA: B1 RNA with U25G, G27A, A30C, A31G
DNA 1: CAATCTGAATTCCGGTCTCCC
DNA 2: TGGTGGCTACGACGGGATT
B7: UGAACCG (DNA:RNA)
RNA: B1 RNA with A26G, G27A, U28A, A30C, A31G
DNA 1: CAATCTGAATTCCGGTCTCCC
DNA 2: TGGTGGCTACGACGGGATT
B8: CGAAUCG (DNA:RNA)
RNA: B2 RNA with G25C, U26G, U27A, G28A, U30C, C31G
DNA 1: CAATCTGAATTCCGGTCTCCC
DNA 2: TGGTGGCTACGACGGGATT
B9: GAAUUGU (DNA:RNA)
RNA: B2 RNA with U26A, U27A, G28U, U30G, C31U
DNA 1: CAATCTGAATTCCGGTCTCCC
DNA 2: TGGTGGCTACGACGGGATT
B10: GGAUCGC (DNA:RNA)
RNA: B2 RNA with U26G, U27A, G28U, U29C, U30G
DNA 1: CAATCTGAATTCCGGTCTCCC
DNA 2: TGGTGGCTACGACGGGATT
B11: UGAAUUG (DNA:RNA)
RNA: B2 RNA with G25U, U26G, U27A, G28A, C31G
DNA 1: CAATCTGAATTCCGGTCTCCC
DNA 2: TGGTGGCTACGACGGGATT
B12: GAAUCGU (DNA:RNA)
RNA: B1 RNA with U25G, G27A, A30G, A31U
DNA 1: CAATCTGAATTCCGGTCTCCC
DNA 2: TGGTGGCTACGACGGGATT
B13: GAAAUCG (DNA:RNA)
RNA: B2 RNA with U26A, U27A, G28A, U30C, C31G
DNA 1: CAATCTGAATTCCGGTCTCCC
DNA 2: TGGTGGCTACGACGGGATT
B14: GAACCGU (DNA:RNA)
RNA: B1 RNA with U25G, G27A, U28C, A30G, A31U
DNA 1: CAATCTGAATTCCGGTCTCCC
DNA 2: TGGTGGCTACGACGGGATT
B15: UCCCACC (DNA:RNA)
RNA: B2 RNA with G25U, U26C, U27C, G28C, U29A, U30C
DNA 1: CAATCTGAATTCCGGTCTCCC
DNA 2: TGGTGGCTACGACGGGATT
B16: GAGACGU (DNA:RNA)
RNA: B1 RNA with U25G, U28A, A30G, A31U
DNA 1: CAATCTGAATTCCGGTCTCCC
DNA 2: TGGTGGCTACGACGGGATT
B17: CGUCCCU (DNA:RNA)
RNA: B2 RNA with G25C, U26G, G28C, U29C, U30C, C31U
DNA 1: CAATCTGAATTCCGGTCTCCC
DNA 2: TGGTGGCTACGACGGGATT
B18: ACGGCGC (DNA:RNA)
RNA: B2 RNA with G25A, U26C, U27G, U29C, U30G
DNA 1: CAATCTGAATTCCGGTCTCCC
DNA 2: TGGTGGCTACGACGGGATT
B19: AGAGAUA (DNA:RNA)
RNA: B2 RNA with G25A, U26G, U27A, U29A, C31A
DNA 1: CAATCTGAATTCCGGTCTCCC
DNA 2: TGGTGGCTACGACGGGATT
B20: AAUCCAU (DNA:RNA)
RNA: B1 RNA with U25A, G27U, U28C, A31U
DNA 1: CAATCTGAATTCCGGTCTCCC
DNA 2: TGGTGGCTACGACGGGATT

Molecular target: T1, RBFOX1 RRM RbFoxmut (Fox-RRM*)
Assay: EMSA; HiTS-Eq, 1 nM pool, 10 min; buffer printed only for the single-RNA assays: 10 mM Tris pH 7.5, 150 mM NaCl, 3.4 mM EDTA, 0.001% NP-40, 30 C
Conditions: tags: His6 N-terminal (pET28a); label: 5' 32P
In short: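 Purified RbFox RRM (wild type or mutant) was equilibrated for 10 min in 50 µL with 1 nM of a 5′-radiolabelled pool of RNA with 7 randomized nucleotides, its flanks annealed to DNA oligonucleotides, across increasing protein concentrations. Free RNA was separated by 8% native PAGE, excised, reverse-transcribed, PCR-barcoded and sequenced on an Illumina HiSeq 2500. Relative association constants came from read-count changes of each variant against the control reaction, normalised to the cognate motif.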

Binder	binding signal
B1	0.0801 KA relative to UGCAUGU
B2	0.106 KA relative to UGCAUGU
B3	0.0736 KA relative to UGCAUGU
B4	0.363 KA relative to UGCAUGU
B5	0.512 KA relative to UGCAUGU
B6	0.219 KA relative to UGCAUGU
B7	0.0911 KA relative to UGCAUGU
B8	0.374 KA relative to UGCAUGU
B9	0.192 KA relative to UGCAUGU
B10	0.23 KA relative to UGCAUGU
B11	0.174 KA relative to UGCAUGU
B12	0.576 KA relative to UGCAUGU
B13	0.0585 KA relative to UGCAUGU
B14	0.126 KA relative to UGCAUGU
B15	0.0864 KA relative to UGCAUGU
B16	0.0818 KA relative to UGCAUGU
B17	0.0565 KA relative to UGCAUGU
B18	0.119 KA relative to UGCAUGU
B19	0.15 KA relative to UGCAUGU
B20	0.074 KA relative to UGCAUGU
